In PubChem BioAssay (NCI):
About 79,000 compounds went through this panel and 15% of them were active in at least one assay; those are over-represented in the sample as a whole. A number with no mark means an inactive call. The source made the active and inactive calls. Rule as the data show it: active = growth inhibition above about 70%; inactive = the rest.

How the values were obtained:
[1] = NCI Yeast Anticancer Drug Screen. Data for the rad50 strain (AID 155);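 also: 0% = growth of vehicle-only cultures of the same strain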; details: S. cerevisiae rad50 strain growth inhibition, hits give high values
Outline: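 Cells are treated with compound, grown, and their growth is then scored against vehicle-only cultures of the same repair-deficient yeast strain.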

[2] = NCI Yeast Anticancer Drug Screen. Data for the mec2-1 strain (AID 157); details: S. cerevisiae mec2-1 strain, hits give high values
Outline: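 Each compound was tested on mec2-1 yeast, a strain altered in DNA damage repair or cell cycle control. Growth inhibition is reported relative to vehicle.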

[3] = NCI Yeast Anticancer Drug Screen. Data for the sgs1 mgt1 strain (AID 161);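 also: 0% = growth of cultures given vehicle only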; details: S. cerevisiae sgs1 mgt1 strain, hits give high values
Outline: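 Mutant yeast exposed to compound; growth scored against vehicle-only wells.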

[4] = NCI Yeast Anticancer Drug Screen. Data for the cln2 rad14 strain (AID 165);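 also: 0% = growth equal to vehicle treated cultures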; details: S. cerevisiae cln2 rad14 strain, hits give high values
Outline: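 Test compounds were added to cln2 rad14 yeast cultures; inhibition of growth was then determined by comparison with vehicle treatment.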

[5] = NCI Yeast Anticancer Drug Screen. Data for the bub3 strain (AID 167); details: S. cerevisiae bub3 mutant strain, hits give high values
Outline: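 Part of a panel of yeast mutants defective in DNA damage repair or cell cycle regulation. Each strain is grown with compound, and inhibition is calculated relative to solvent-treated cultures.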

[6] = NCI Yeast Anticancer Drug Screen. Data for the mlh1 rad18 strain (AID 175); details: S. cerevisiae mlh1 rad18 strain growth inhibition, hits give high values
Outline: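 Inhibition values reflect reduced growth of mutant yeast versus vehicle-treated controls following compound exposure; the mutations affect DNA damage repair.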

[7] = at 5.0 µM (retest, dose inferred, filed as 0.5)
[8] = at 50.0 µM (retest, dose inferred, filed as 5.0)

CCCCCCSc1nc2ccc(N=Cc3ccccc3O)cc2s1
growth inhibition [1, 7]: 90% (active)
growth inhibition [1, 8]: 89% (active)
growth inhibition ([1]; at 50.0 µM): 81.8% (active)
growth inhibition [2, 7]: 83% (active)
growth inhibition [2, 8]: 91% (active)
growth inhibition ([2]; at 50.0 µM): 55.2%
growth inhibition [3, 7]: 93% (active)
growth inhibition [3, 8]: 88% (active)
growth inhibition ([3]; at 50.0 µM): 70.3% (active)
growth inhibition [4, 7]: 58%
growth inhibition [4, 8]: 65%
growth inhibition ([4]; at 50.0 µM): 48%
growth inhibition [5, 7]: 55%
growth inhibition [5, 8]: 86% (active)
growth inhibition ([5]; at 50.0 µM): 15.2%
growth inhibition [6, 7]: 86% (active)
growth inhibition [6, 8]: 88% (active)
growth inhibition ([6]; at 50.0 µM): 80.1% (active)

CSS(=O)(=O)c1ccc(C)cc1
growth inhibition [1, 7]: 22%
growth inhibition [1, 8]: 99% (active)
growth inhibition ([1]; at 50.0 µM): 99.7% (active)
growth inhibition [2, 7]: 22%
growth inhibition [2, 8]: 100% (active)
growth inhibition ([2]; at 50.0 µM): 99.7% (active)
growth inhibition [3, 7]: 21%
growth inhibition [3, 8]: 100% (active)
growth inhibition ([3]; at 50.0 µM): 99.2% (active)
growth inhibition [4, 7]: -27%
growth inhibition [4, 8]: 99% (active)
growth inhibition ([4]; at 50.0 µM): 99.4% (active)
growth inhibition [5, 7]: 18%
growth inhibition [5, 8]: 100% (active)
growth inhibition ([5]; at 50.0 µM): 99.5% (active)
growth inhibition [6, 7]: -10%
growth inhibition [6, 8]: 99% (active)
growth inhibition ([6]; at 50.0 µM): 99.5% (active)

Fc1ccc(NC(=S)SCc2ccco2)cc1
growth inhibition [1, 7]: 5%
growth inhibition [1, 8]: 87% (active)
growth inhibition ([1]; at 50.0 µM): 89% (active)
growth inhibition [2, 7]: 0%
growth inhibition [2, 8]: 71% (active)
growth inhibition ([2]; at 50.0 µM): 61.6%
growth inhibition [3, 7]: 5%
growth inhibition [3, 8]: 67%
growth inhibition ([3]; at 50.0 µM): 84.7% (active)
growth inhibition [4, 7]: 1%
growth inhibition [4, 8]: 24%
growth inhibition ([4]; at 50.0 µM): 42.5%
growth inhibition [5, 7]: -5%
growth inhibition [5, 8]: 34%
growth inhibition ([5]; at 50.0 µM): 26.6%
growth inhibition [6, 7]: 1%
growth inhibition [6, 8]: 77% (active)
growth inhibition ([6]; at 50.0 µM): 95.4% (active)

O=[N+]([O-])c1ccc(/C=N/O)s1
growth inhibition [1, 7]: -11%
growth inhibition [1, 8]: 99% (active)
growth inhibition ([1]; at 50.0 µM): 99.5% (active)
growth inhibition [2, 7]: 3%
growth inhibition [2, 8]: 100% (active)
growth inhibition ([2]; at 50.0 µM): 99.7% (active)
growth inhibition [3, 7]: -7%
growth inhibition [3, 8]: 99% (active)
growth inhibition ([3]; at 50.0 µM): 97.7% (active)
growth inhibition [4, 7]: 10%
growth inhibition [4, 8]: 95% (active)
growth inhibition ([4]; at 50.0 µM): 99.2% (active)
growth inhibition [5, 7]: -17%
growth inhibition [5, 8]: 99% (active)
growth inhibition ([5]; at 50.0 µM): 99.7% (active)
growth inhibition [6, 7]: 12%
growth inhibition [6, 8]: 99% (active)
growth inhibition ([6]; at 50.0 µM): 99.3% (active)

CSc1nc(C)cc(SCc2ccc(Cl)cc2Cl)n1
growth inhibition [1, 7]: -3%
growth inhibition [1, 8]: 4%
growth inhibition ([1]; at 50.0 µM): -20.9%
growth inhibition [2, 7]: -3%
growth inhibition [2, 8]: -7%
growth inhibition ([2]; at 50.0 µM): -20.6%
growth inhibition [3, 7]: -2%
growth inhibition [3, 8]: 8%
growth inhibition ([3]; at 50.0 µM): -0.95%
growth inhibition [4, 7]: 2%
growth inhibition [4, 8]: -1%
growth inhibition ([4]; at 50.0 µM): -36.7%
growth inhibition [5, 7]: 2%
growth inhibition [5, 8]: 18%
growth inhibition ([5]; at 50.0 µM): 75% (active)
growth inhibition [6, 7]: -2%
growth inhibition [6, 8]: 21%
growth inhibition ([6]; at 50.0 µM): -25.4%

C=CCOCCC(=O)OCC=C
growth inhibition [1, 7]: 0%
growth inhibition [1, 8]: -2%
growth inhibition ([1]; at 50.0 µM): 7%
growth inhibition [2, 7]: 1%
growth inhibition [2, 8]: 0%
growth inhibition ([2]; at 50.0 µM): 40.4%
growth inhibition [3, 7]: 1%
growth inhibition [3, 8]: -1%
growth inhibition ([3]; at 50.0 µM): 15.9%
growth inhibition [4, 7]: -1%
growth inhibition [4, 8]: 0%
growth inhibition ([4]; at 50.0 µM): 72.2% (active)
growth inhibition [5, 7]: -2%
growth inhibition [5, 8]: -1%
growth inhibition ([5]; at 50.0 µM): 67.4%
growth inhibition [6, 7]: -1%
growth inhibition [6, 8]: -1%
growth inhibition ([6]; at 50.0 µM): 70.8% (active)

NC(N)=NS(=O)(=O)c1ccc(N=Cc2c3ccccc3nc3cc(Cl)ccc23)cc1
growth inhibition [1, 7]: 5%
growth inhibition [1, 8]: -4%
growth inhibition ([1]; at 50.0 µM): 95.1% (active)
growth inhibition [2, 7]: 11%
growth inhibition [2, 8]: -2%
growth inhibition ([2]; at 50.0 µM): 93% (active)
growth inhibition [3, 7]: 4%
growth inhibition [3, 8]: -5%
growth inhibition ([3]; at 50.0 µM): 96.2% (active)
growth inhibition [4, 7]: -5%
growth inhibition [4, 8]: -3%
growth inhibition ([4]; at 50.0 µM): 91.5% (active)
growth inhibition [5, 7]: 10%
growth inhibition [5, 8]: 0%
growth inhibition ([5]; at 50.0 µM): 26.5%
growth inhibition [6, 7]: 6%
growth inhibition [6, 8]: -2%
growth inhibition ([6]; at 50.0 µM): 97% (active)

O=[N+]([O-])c1ccccc1OS(=O)(=O)c1ccccc1
growth inhibition [1, 7]: 0%
growth inhibition [1, 8]: -2%
growth inhibition ([1]; at 50.0 µM): -2.5%
growth inhibition [2, 7]: -12%
growth inhibition [2, 8]: -8%
growth inhibition ([2]; at 50.0 µM): -1.1%
growth inhibition [3, 7]: 4%
growth inhibition [3, 8]: 20%
growth inhibition ([3]; at 50.0 µM): -0.45%
growth inhibition [4, 7]: -25%
growth inhibition [4, 8]: 36%
growth inhibition ([4]; at 50.0 µM): 6.4%
growth inhibition [5, 7]: -4%
growth inhibition [5, 8]: 6%
growth inhibition ([5]; at 50.0 µM): 14.3%
growth inhibition [6, 7]: -6%
growth inhibition [6, 8]: 3%
growth inhibition ([6]; at 50.0 µM): 0.65%

NC(=S)NNc1c([N+](=O)[O-])cnn(-c2ccccc2)c1=O
growth inhibition [1, 7]: 18%
growth inhibition [1, 8]: 30%
growth inhibition ([1]; at 50.0 µM): 3.85%
growth inhibition [2, 7]: -28%
growth inhibition [2, 8]: 3%
growth inhibition ([2]; at 50.0 µM): 3.05%
growth inhibition [3, 7]: -27%
growth inhibition [3, 8]: -13%
growth inhibition ([3]; at 50.0 µM): 9.7%
growth inhibition [4, 7]: -9%
growth inhibition [4, 8]: 16%
growth inhibition ([4]; at 50.0 µM): 20.3%
growth inhibition [5, 7]: -19%
growth inhibition [5, 8]: 21%
growth inhibition ([5]; at 50.0 µM): -4.75%
growth inhibition [6, 7]: -22%
growth inhibition [6, 8]: -25%
growth inhibition ([6]; at 50.0 µM): 71.2% (active)

O=C(/C=C/c1cc(O)c(O)cc1O)OCCc1ccccc1
growth inhibition [1, 7]: 17%
growth inhibition [1, 8]: 50%
growth inhibition ([1]; at 50.0 µM): 47.1%
growth inhibition [2, 7]: 16%
growth inhibition [2, 8]: 61%
growth inhibition ([2]; at 50.0 µM): 75.5% (active)
growth inhibition [3, 7]: 20%
growth inhibition [3, 8]: 64%
growth inhibition ([3]; at 50.0 µM): 69.8%
growth inhibition [4, 7]: 32%
growth inhibition [4, 8]: 33%
growth inhibition ([4]; at 50.0 µM): 53.7%
growth inhibition [5, 7]: 25%
growth inhibition [5, 8]: 68%
growth inhibition ([5]; at 50.0 µM): 66%
growth inhibition [6, 7]: 21%
growth inhibition [6, 8]: 75% (active)
growth inhibition ([6]; at 50.0 µM): 68.5%
